UBC9 SUMO inh = blocks human SUMOylation mediated by UBC9; P63279; HTRF SUMOylation assay, SAE1/SAE2 + UBC9, in vitro; inhibition, % at 35 µM; hit rate 0.36% among 290,000; AID 2006; in the data active means inhibition above about 50%, passing the limit was not always enough; inconclusive means no clear call, values can overlap the other calls
Target sequence (P63279 whole entry, looked up): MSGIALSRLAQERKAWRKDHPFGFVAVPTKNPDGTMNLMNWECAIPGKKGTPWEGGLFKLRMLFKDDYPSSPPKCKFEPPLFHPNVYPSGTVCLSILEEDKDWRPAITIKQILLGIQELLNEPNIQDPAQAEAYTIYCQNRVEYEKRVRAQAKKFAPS
G6PDH CS = L. mesenteroides G6PDH inhibition counter-screen | inhibition, % at 5 µM | hit rate 0.12% among 200,000 | Purified L. mesenteroides G6PDH, diaphorase/resazurin coupled fluorescence, 45 min; in the data active means inhibition above about 50%
PHOSPHO1 block = inhibitors of human PHOSPHO1 phosphatase; Q8TCT1; recombinant PHOSPHO1, absorbance phosphatase assay; inhibition, % at 13.3 µM; hit rate 1.1% among 290,000; in the data active means inhibition above about 60%
HDAC3 inhib = blocks human histone deacetylase 3. O15379. recombinant HDAC3, fluorogenic peptide/trypsin coupled, fluorescence. inhibition, % at 8.3 µM. hit rate 0.15% among 320,000. AID 2718; in the data active means inhibition above about 26%, passing the limit was not always enough; inconclusive means no clear call, values can overlap the other calls
Target sequence (O15379 whole entry, looked up): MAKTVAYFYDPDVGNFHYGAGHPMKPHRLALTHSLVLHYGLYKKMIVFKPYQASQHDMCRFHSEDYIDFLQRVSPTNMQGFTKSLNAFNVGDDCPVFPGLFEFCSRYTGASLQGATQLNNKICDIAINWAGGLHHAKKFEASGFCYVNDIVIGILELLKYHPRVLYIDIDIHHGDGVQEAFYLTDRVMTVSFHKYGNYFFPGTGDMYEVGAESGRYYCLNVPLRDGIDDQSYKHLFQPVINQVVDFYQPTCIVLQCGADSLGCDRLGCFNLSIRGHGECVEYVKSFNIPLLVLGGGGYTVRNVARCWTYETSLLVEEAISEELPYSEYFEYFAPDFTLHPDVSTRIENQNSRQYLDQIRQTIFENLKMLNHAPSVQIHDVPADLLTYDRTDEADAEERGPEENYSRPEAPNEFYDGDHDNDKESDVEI
M18AAP inhibitor = PfM18AAP enzyme inhibition | hit rate 1.2% among 290,000 | recombinant PfM18AAP, H-Glu-NHMec fluorogenic cleavage | inhibition, % at 7.35 µM;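 active means inhibition above the campaign mean inhibition over all tested compounds plus 3 SD, cut at about 28% in these data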;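 further: 0% = plate median of test compound wells and 100% = 2 mM ZnCl2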
p97 inhibitor = inhibitors of human p97 ATPase; P55072; AID 1481; recombinant p97 ATPase, Kinase-Glo ATP luminescence, 3 h; hit rate 0.42% among 220,000; inhibition, % at 8 µM; in the data active means inhibition above about 15%;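 further: 0% = DMSO vehicle and 100% = wells lacking enzyme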
* hit, by the source's call; ? = inconclusive; · = no result given. This is a sample that favours compounds with a hit; in the whole collection about 2.5% have one here.

SMILES | UBC9 SUMO inh | G6PDH CS | PHOSPHO1 block | HDAC3 inhib | M18AAP inhibitor | p97 inhibitor
O=C(CS(=O)CC(=O)Nc1cccnc1)Nc1ccc(F)cc1 (configuration not stated) | -1 | · | 36 | 1 | -6 | ·
Cc1cc(C)c2c(N)c(S(=O)c3ccc(C(C)(C)C)cc3)sc2n1 (configuration not stated) | 19 | -7 | 106* | 6 | 1 | 2
COc1cccc2[nH]c3ccccc3c(=O)c12 | 28 | · | 25 | -88 | 5 | ·
Cc1ccsc1/C=N/n1c(-c2ccccc2)n[nH]c1=S | -13 | 3 | -13 | 3 | 15 | 1
Cc1ccc(OCC(=O)NNC(=O)c2ccccc2OCc2c(C)noc2C)cc1 | · | · | · | 2 | · | ·
O=c1c2ccccc2cnn1Cc1n[nH]c(=S)n1-c1cc(Cl)cc(Cl)c1 | -2 | 1 | -15 | 2 | 30* | 6
COCCN1CCN(C(=O)C2CCC(=O)N(Cc3cccc(C(F)(F)F)c3)C2)CC1 (configuration not stated) | -4 | · | 47 | 5 | -2 | ·
CCn1c(CCNC(=O)c2cccs2)nnc1SCC(=O)c1ccc(OC)cc1 | · | · | · | 27* | 20 | 3
CN(C)S(=O)(=O)c1cccc(NC(=O)CSc2cccc3cccnc23)c1 | 14 | · | 12 | -6 | 13 | ·
Cc1ccc(NC(=O)CN(C)C(=O)COC(=O)c2ccc(Cl)cc2O)cc1 | · | · | · | -3 | · | ·
COc1ccc(/C=C(\C#N)C(=O)c2cccn2C)cc1 | 1 | · | 11 | 1 | 4 | ·
C=CCN1C(=O)C(CC(=O)Nc2ccc(OCCC)cc2)N(CCCN2CCN(Cc3ccccc3)CC2)C1=S (configuration not stated) | -14 | 2 | -12 | 4 | 0 | -3
COc1ccc(NC(=S)Nc2ccc3snnc3c2)cc1 | 23 | 18 | 49 | -10 | 30* | 0
CCc1c(C(C)S(=O)(=O)c2ccc(C)cc2)[nH]c(=O)n1-c1ccc(C)cc1 (configuration not stated) | 7 | 3 | 90* | 3 | -22 | 0
COc1cc(/C=C2\C(=N)N3N=CSC3=NC2=O)ccc1OS(=O)(=O)c1ccccc1[N+](=O)[O-] | 19 | · | 29 | 9 | 29* | ·
COC(=O)C1=NN(c2ccc(C)cc2)C2(S1)SC(C(C)=O)=C(C)N2c1ccccc1 (configuration not stated) | -2 | 4 | 64* | -2 | -8 | -3
CCc1ccc2c(c1)c1nc(C)sc1n2CC | 99 | 9 | 92* | 3 | 20 | 3
S=C(Nc1cccc(Cl)c1)Nc1cccc2cnccc12 | 98* | 27 | -16 | 6 | 10 | 27*
COc1ccc(-n2c(COc3ccc(C)cc3)n[nH]c2=S)cc1 | -1 | · | -85 | 5 | 4 | ·
Cc1ccc(-c2nnn(CC(=O)N(CC(=O)NC3CCCCC3)c3cnc4ccccc4c3)n2)o1 | · | · | · | 6 | 32* | 6
N#CCCN(C(=O)CN1CCN(S(=O)(=O)c2ccc(Cl)s2)CC1)c1ccc(F)cc1 | · | · | · | 8 | · | ·
CC1(C)CC(=O)C(N=Nc2ccc(S(=O)(=O)N3CCOCC3)cc2)=C(O)C1 | 12 | · | 32 | 6 | -12 | 7
CSCC[C@H](NC(=O)OC(C)(C)C)c1nnc(SCc2cccc(F)c2)o1 | 13 | 5 | 74* | 0 | 1 | -1
COc1cc(/C=N/Nc2nn3cnnc3c3ccccc23)ccc1O | 6 | -2 | -109 | 5 | 5 | -22
COC(=O)C(NNc1ccccc1)(NC(=O)c1ccc(F)cc1)C(F)(F)F (configuration not stated) | 26 | 7 | 92* | 3 | -1 | 2
SMILES | UBC9 SUMO inh | G6PDH CS | PHOSPHO1 block | HDAC3 inhib | M18AAP inhibitor | p97 inhibitor
CC(=O)c1sc(C(=O)O)c(-c2ccco2)c1-c1ccco1 | 28 | · | 39 | ? | 30* | 14
Cc1cccc(NC(=S)NNC(=S)NCc2ccccc2)c1 | -37 | 4 | 78* | 3 | -2 | -10
COc1ccccc1NC(=O)c1coc(=O)c(Br)c1 | 25 | · | 13 | · | -6 | -2
CCn1c(CN2CCCCCC2=O)nnc1SCc1cnc(-c2ccccc2)s1 | 28 | 4 | 62* | 5 | -9 | -7
CC(=O)NCc1nnc2c3ccccc3c(-c3ccccc3)nn12 | 12 | 7 | 61* | -5 | -3 | 0
Cc1cccc(CC(=O)N2CCN(C(=O)c3ccco3)CC2)c1 | 1 | · | · | -12 | 1 | ·
COc1ccccc1NC(=O)c1sc2nc(C)cc(C)c2c1N | · | · | · | -44 | · | ·
S=C(NN=C1CCCCCC1)Nc1ccc(Cl)cc1 | 5 | 9 | 85* | -2 | -6 | -1
Cc1ccccc1C(=O)NNC(=S)NC(=O)c1ccc(Cl)cc1Cl | -60 | -5 | 100* | 4 | -5 | 4
O=C(NCc1ccccc1)C1CC(=O)N(C2CCCCC2)C1 (configuration not stated) | -2 | · | 13 | -6 | 3 | ·
O=C(CCCn1cncn1)N1CCCC(N2CCN(c3ccc(F)cc3)CC2)C1 (configuration not stated) | -18 | · | 18 | -2 | -2 | ·
CCS(=O)(=O)Nc1c(C(=O)OC)[nH]c2ccccc12 | 6 | 2 | 10 | 12 | -1 | 7
CS(=O)(=O)N(CC(=O)N1CCN(c2ccccc2)CC1)c1cccc(Br)c1 | -3 | 9 | 98* | 2 | -1 | -1
CCOC(=O)c1ccc2c(c1)n(CC)c(/C=C/N(C)c1ccccc1)[n+]2CC | 17 | -20 | -27 | 10 | 3 | 2
O=C(CSc1n[nH]c(-c2ccncc2)n1)NC1CCS(=O)(=O)C1 (configuration not stated) | 31 | 3 | 98* | 3 | 7 | 2
CC(OC(=O)c1cccc([N+](=O)[O-])c1)C(=O)NCc1ccc2c(c1)OCO2 (configuration not stated) | 3 | · | 38 | -2 | 1 | ·
C[C@H](CO)N1C[C@H](C)[C@@H](CN(C)Cc2ccncc2)Oc2c(NS(=O)(=O)c3ccc(F)cc3)cccc2C1=O | · | · | · | 2 | · | ·
O=C(Oc1cc(=O)n2ccccc2n1)c1ccccc1 | 2 | 2 | 4 | 38* | 0 | 4
Cc1ccc(S(=O)(=O)N(C(=O)c2ccco2)c2cc3sc(=O)oc3c3ccccc23)cc1 | 56* | 4 | -2 | 6 | -18 | 8
O=C1c2c(O)cc(O)cc2O[C@H](c2ccc(O)c(O)c2)[C@@H]1O | 5 | 36 | 16 | 3 | 82* | 10
CSc1ncccc1C(=O)OCC(=O)c1[nH]c(C)c(C(C)=O)c1C | · | · | · | 5 | · | ·
CC(C)c1nnc(SCC(=O)NCCC2=CCCCC2)n1N | 20 | 2 | 92* | 2 | 12 | 3
CCC(C)(C)NC(=O)C(c1ccc(OC)cc1)N(C(=O)CCC(=O)Nc1cc(C)on1)c1ccc2c(c1)OCO2 (configuration not stated) | -11 | · | 24 | 3 | 1 | ·
Cc1cc(C(=O)NC(C)C2CCCO2)c(C)o1 (configuration not stated) | 4 | · | 9 | -3 | 4 | ·
O=C(CNC(=O)c1ccc(Br)cc1)NCC(=O)OCC(=O)c1ccc(F)cc1 | -4 | · | 26 | 2 | 0 | ·
CN(Cc1cccs1)C(=O)c1cccc(S(=O)(=O)N2CCCCCC2)c1 | · | · | · | 2 | · | ·
